Measurements reported in PubChem BioAssay (NCATS).
Inconclusive results are not listed. Active and inactive are the calls of the source. The call rests on the fitted dose curve; in most records, active means well fitted inhibition curve with a large enough effect; inconclusive means small, poorly fitted or top-dose-only effect; inactive means flat fitted curve, though single readings scatter.

Experiments:
P94_40 = test: qHTS profiling for inhibitors of Plasmodium falciparum proliferation (AID 504749);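 further: 0% = DMSO vehicle and full inhibition = artemisinin control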; settings: P. falciparum in erythrocytes, SYBR Green DNA, 72 h; series mostly up to 28.7 µM
Summary of the method: (§1)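 Readout was DNA-dye fluorescence from lysed cultures, ex 485/em 535 nm. Parasitized red cells had grown 72 h with compound; data scaled between 0.29 uM artemisinin and DMSO wells and corrected using vehicle-only plates.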

PAD = test: as above; settings: P. falciparum in erythrocytes, SYBR Green DNA, 72 h; series mostly up to 28.7 µM
Summary of the method: as §1

PC15 = test: as above; settings: P. falciparum in erythrocytes, SYBR Green DNA, 72 h; series mostly up to 28.7 µM
Summary of the method: as §1

PC26 = test: as above; settings: P. falciparum in erythrocytes, SYBR Green DNA, 72 h; series mostly up to 28.7 µM
Summary of the method: as §1

PC49 = test: as above; settings: P. falciparum in erythrocytes, SYBR Green DNA, 72 h; series mostly up to 28.7 µM
Summary of the method: as §1

SC27B = test: as above; settings: P. falciparum in erythrocytes, SYBR Green DNA, 72 h; series mostly up to 28.7 µM
Summary of the method: as §1

TAB109 = test: as above; settings: P. falciparum in erythrocytes, SYBR Green DNA, 72 h; series mostly up to 28.7 µM
Summary of the method: as §1

TAB113 = test: as above; settings: P. falciparum in erythrocytes, SYBR Green DNA, 72 h; series mostly up to 28.7 µM
Summary of the method: as §1

TAB165 = test: as above; settings: P. falciparum in erythrocytes, SYBR Green DNA, 72 h; series mostly up to 28.7 µM
Summary of the method: as §1

W2 = test: as above; settings: P. falciparum in erythrocytes, SYBR Green DNA, 72 h; series mostly up to 28.7 µM
Summary of the method: as §1

CRL-7250 = normal cell line; test: Cytotoxic Profiling of Annotated Libraries Using Quantitative High-Throughput Screening (AID 1296008); settings: Five cell lines viability, CellTiter-Glo ATP luminescence, 48-72 h; active compounds read low; on max response: on the % scale 0 is the no-effect control and ±100 the full control effect
Summary of the method: (§2)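 Cells exposed to compounds for 48 or 72 hr at 37 degrees Celsius. Viability read as ATP-coupled luminescence with CellTiter-Glo after 10 min at room temperature.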

HEK293 = test: as above; settings: Five cell lines viability, CellTiter-Glo ATP luminescence, 48-72 h; active compounds read low
Summary of the method: as §2

HaCat [1] = test: as above; settings: Five cell lines viability, CellTiter-Glo ATP luminescence, 48-72 h; active compounds read low
Summary of the method: as §2

KB-3-1 = test: as above; settings: Five cell lines viability, CellTiter-Glo ATP luminescence, 48-72 h, active compounds read low
Summary of the method: as §2

NIH3T3 = test: as above; settings: Five cell lines viability, CellTiter-Glo ATP luminescence, 48-72 h; active compounds read low
Summary of the method: as §2

HACAT [2] = test: qHTS assay to identify novel small-molecules to repurpose for Merkel cell carcinoma treatment (AID 1296009); settings: MCC and control cell lines, CellTiter-Glo viability, 72 h; at 44.8 µM (top of the series) unless noted
Summary of the method: (§3)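 Cells were incubated with compound for 72 hr at 37 degree celsius before CellTiter-Glo addition. Luminescence was normalized with no-cell wells as full cytotoxicity and DMSO as baseline.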

MCC-13 = test: as above; settings: MCC and control cell lines, CellTiter-Glo viability, 72 h; series mostly up to 46 µM
Summary of the method: as §3

MCC-26 = test: as above; settings: MCC and control cell lines, CellTiter-Glo viability, 72 h; series mostly up to 46 µM
Summary of the method: as §3

MKL-1 = test: as above; settings: MCC and control cell lines, CellTiter-Glo viability, 72 h; series mostly up to 46 µM
Summary of the method: as §3
Further: nearly all actives have a fitted effect of over 60% in size.

CN/C(=C\[N+](=O)[O-])NCCSCc1csc(CN(C)C)n1
inactive: Potency (P94_40) | Potency (PAD) | Potency (PC15) | Potency (PC26) | Potency (PC49) | Potency (SC27B) | Potency (TAB109) | Potency (TAB113) | Potency (TAB165) | Potency (W2) | max response (CRL-7250) -2.16% | max response (HEK293) -19.8% | outcome (HaCat [1]) | max response (KB-3-1) 8.03% | max response (NIH3T3) 0.469% | outcome (HACAT [2]) | outcome (MCC-13) | outcome (MCC-26) | outcome (MKL-1)

O=C(O)Cn1c(C(=O)Nc2nc(-c3ccccc3Cl)cs2)cc2ccccc21
inactive: Potency (P94_40) | Potency (PAD) | Potency (PC15) | Potency (PC26) | Potency (PC49) | Potency (SC27B) | Potency (TAB109) | Potency (TAB113) | Potency (TAB165) | Potency (W2) | outcome (CRL-7250) | max response (HEK293) -5.16% | outcome (HaCat [1]) | max response (KB-3-1) -7.98% | outcome (NIH3T3) | outcome (HACAT [2]) | outcome (MCC-13) | outcome (MCC-26) | outcome (MKL-1)

CC(=O)Oc1cccc(C)c1
inactive: Potency (P94_40) | Potency (PAD) | Potency (PC15) | Potency (PC26) | Potency (PC49) | Potency (SC27B) | Potency (TAB109) | Potency (TAB113) | Potency (TAB165) | Potency (W2) | max response (CRL-7250) 2.1% | max response (HEK293) -2.07% | outcome (HaCat [1]) | max response (KB-3-1) -6.53% | max response (NIH3T3) -2.31% | outcome (HACAT [2]) | outcome (MCC-13) | outcome (MCC-26) | outcome (MKL-1)

CC(=O)Nc1cccc(O)c1
inactive: Potency (P94_40) | Potency (PAD) | Potency (PC15) | Potency (PC26) | Potency (PC49) | Potency (SC27B) | Potency (TAB109) | Potency (TAB113) | Potency (TAB165) | Potency (W2) | max response (CRL-7250) -4.66% | max response (HEK293) 4.09% | outcome (HaCat [1]) | max response (KB-3-1) 0.376% | max response (NIH3T3) 0.534% | outcome (HACAT [2]) | outcome (MCC-13) | outcome (MCC-26) | outcome (MKL-1)

O[C@@H]1CO[C@H]2[C@@H]1OC[C@@H]2O
inactive: Potency (P94_40) | Potency (PAD) | Potency (PC15) | Potency (PC26) | Potency (PC49) | Potency (SC27B) | Potency (TAB109) | Potency (TAB113) | Potency (TAB165) | Potency (W2) | outcome (CRL-7250) | max response (HEK293) -0.534% | outcome (HaCat [1]) | max response (KB-3-1) 6.79% | max response (NIH3T3) 4.37% | outcome (HACAT [2]) | outcome (MCC-13) | outcome (MCC-26) | outcome (MKL-1)

CNc1c2c(nn1C)CCCC2
inactive: Potency (P94_40) | Potency (PAD) | Potency (PC15) | Potency (PC26) | Potency (PC49) | Potency (SC27B) | Potency (TAB109) | Potency (TAB113) | Potency (TAB165) | Potency (W2) | max response (CRL-7250) 2.3% | max response (HEK293) -6.59% | outcome (HaCat [1]) | max response (KB-3-1) -8.03% | max response (NIH3T3) 4.21% | outcome (HACAT [2]) | outcome (MCC-13) | outcome (MCC-26) | outcome (MKL-1)

Cc1c(Cn2ccnc2)c2ccccc2n1CCC(=O)O
inactive: Potency (P94_40) | Potency (PAD) | Potency (PC15) | Potency (PC26) | Potency (PC49) | Potency (SC27B) | Potency (TAB109) | Potency (TAB113) | Potency (TAB165) | Potency (W2) | max response (CRL-7250) 0.62% | max response (HEK293) 1.95% | outcome (HaCat [1]) | max response (KB-3-1) -18.7% | max response (NIH3T3) 3.45% | outcome (HACAT [2]) | outcome (MCC-13) | outcome (MCC-26) | outcome (MKL-1)

CC(=O)OCC(COC(C)=O)OC(C)=O
inactive: Potency (P94_40) | Potency (PAD) | Potency (PC15) | Potency (PC26) | Potency (PC49) | Potency (SC27B) | Potency (TAB109) | Potency (TAB113) | Potency (TAB165) | Potency (W2) | max response (CRL-7250) -1.86% | max response (HEK293) -3.97% | outcome (HaCat [1]) | max response (KB-3-1) 8.48% | outcome (NIH3T3) | outcome (HACAT [2]) | outcome (MCC-13) | outcome (MCC-26) | outcome (MKL-1)

O=C(O)Cc1ccc(CCNS(=O)(=O)c2ccc(Cl)cc2)cc1
inactive: Potency (P94_40) | Potency (PAD) | Potency (PC15) | Potency (PC26) | Potency (PC49) | Potency (SC27B) | Potency (TAB109) | Potency (TAB113) | Potency (TAB165) | Potency (W2) | max response (CRL-7250) 2.04% | max response (HEK293) -7.16% | outcome (HaCat [1]) | max response (KB-3-1) 0.272% | max response (NIH3T3) -0.48% | outcome (HACAT [2]) | outcome (MCC-13) | outcome (MCC-26) | outcome (MKL-1)

NNC(=O)CP(=O)(c1ccccc1)c1ccccc1
inactive: Potency (P94_40) | Potency (PAD) | Potency (PC15) | Potency (PC26) | Potency (PC49) | Potency (SC27B) | Potency (TAB109) | Potency (TAB113) | Potency (TAB165) | max response (CRL-7250) -0.948% | max response (HEK293) 0.687% | outcome (HaCat [1]) | max response (KB-3-1) -1.94% | max response (NIH3T3) -3.5% | outcome (HACAT [2]) | outcome (MCC-13) | outcome (MCC-26) | outcome (MKL-1)

c1ccc2[nH]ccc2c1
inactive: Potency (P94_40) | Potency (PAD) | Potency (PC15) | Potency (PC26) | Potency (PC49) | Potency (SC27B) | Potency (TAB109) | Potency (TAB113) | Potency (TAB165) | Potency (W2) | max response (CRL-7250) 4.59% | max response (HEK293) -5.55% | outcome (HaCat [1]) | max response (KB-3-1) -2.84% | outcome (NIH3T3) | outcome (HACAT [2]) | outcome (MCC-13) | outcome (MCC-26) | outcome (MKL-1)
